The record followed here is PubChem BioAssay (NCI).

Structures are written as SMILES. Where “and” joins values, the source holds several entries; their conditions need not be identical. Identical values can stand only once. About 83,000 compounds went through this panel and 20% of them were active in at least one assay; those are over-represented in the sample as a whole.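 Negative percent growth values reflect cell death: -40 means 40% of the cells present at the start died, and -100 means all died.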 Values without a mark were called inactive. Calls of active or inactive are those of the source. How the source made its calls: active means growth percent below 10; inactive means the rest.

The assay relates to MDA-MB-468 breast. Briefly: NCI-60 one-dose screen, 48 h (100 = growth as untreated, 0 = no growth, -100 = all killed). The note with it: 10 µM unless noted.
Take `CC[C@H](C)C(=O)O[C@H]1C[C@@H](C)C=C2C=C[C@H](C)[C@H](CC[C@@H]3C[C@@H](O)CC(=O)O3)[C@H]21`: the growth is 103%.
For `CC(C)c1ccc(C(=O)OC2CCCC2)cc1` the value was 106%.
For the compound `Nc1c(S(=O)(=O)O)cc2c3c(cccc13)C(=O)OC2=O`, the growth is 85.9%.
`Clc1ccc(/C=N\N2CCCCCC2)cc1`: the growth was 106% and 122%.
As for `c1ccc(COCC[P+](c2ccccc2)(c2ccccc2)c2ccccc2)cc1`, the growth is -10.4% (active).
With `CC(=O)Oc1csc(N(C(C)=O)c2cccc(C(F)(F)F)c2)n1` the figure was 92.1%.
For `C=CC(=O)Nc1cccc(Nc2nc(SC)nc(-c3cccc([N+](=O)[O-])c3)c2C#N)c1`, the growth is 55.9%.
For `CC(=O)c1ccc(Nc2nccc(-c3ccc(Cl)cc3)n2)cc1` the value was 76.7%; for `N=c1c2c(-c3ccccc3)c(-c3ccccc3)n(Cc3ccccc3)c2ncn1CCCO`, -0.433% (active).
With `O=c1cc(C2NCCc3c2[nH]c2ccccc32)c2c(ccc3ccccc32)o1` (stereo not given) the figure was 89.9%; with `O=C(OCc1ccc2c(Cl)cc(Cl)c(O)c2n1)c1cc2ccccc2[nH]1`, -73.1% (active).
With `C=C1CCC2C3(C)COC(c4ccc(OC)cc4Br)OC3CCC2(C)C1/C=C/C1=CCOC1=O` (stereo not given) the figure was 54.3%; with `Cc1nc(-c2ccc(Cl)cc2)ccc1NC(=O)Nc1cccc(C(F)(F)F)c1`, 98.5%.
For `CSc1nc(N)c2c(n1)NC(c1ccccc1)C1CCc3ccccc3C1=N2` (stereo not given), the growth was 76.4%.
With `O[C@@H]1Cc2ccc3ccccc3c2N[C@H](c2ccoc2)C1` the figure was 79.4%; with `CCC(=O)N1C/C(=C/c2ccc(Cl)cc2)C(=O)/C(=C/c2ccc(Cl)cc2)C1`, -84.5% (active).
As to `Nc1ncc(-c2ccc3ncnc(N4CCc5ccc(Cl)cc54)c3c2)cc1C(F)(F)F`, the growth is -36% (active).
With `COc1cc(NS(C)(=O)=O)ccc1Nc1c2ccccc2nc2c(C)cccc12`, the growth is -14.3% (active).
With `CCN1C(=O)N(CC)C2C1NC(=S)N2/N=C/c1ccc(C(F)(F)F)cc1` (stereo not given) the figure was 49.4%; with `O=C(Nc1cccc2c1CCCC2)c1cc2ccccc2cc1O`, 33.8%.
For `O=S(=O)(NCCCNc1nccc(-c2c(-c3cccc(O)c3)nc3occn23)n1)c1ccc(Cl)cc1` the value was 105%.
With `CSc1nc(NCCO)c(C#N)c(-c2cccc(N)c2)n1` the figure was 116%; with `COc1ccc(C(c2cc(OC)c(OC)c(OC)c2)N2CCCCC2)cc1` (stereo not given), 9.32% (active).
With `CCOC(=O)NNc1nncc2ccccc12`, the growth was 105%.
With `CCNc1nc(-c2ccc(Cl)c(OC)c2)c(-c2ccnc(NCCNS(=O)(=O)c3ccc(Cl)cc3)n2)s1`, the growth is -8.24% (active).
With `Cc1ccc(NS(=O)(=O)c2cc(C)ccc2C)cc1` the figure was 0.244% (active); with `O=C1CCC(=O)N1CC1CC2CCC1C2` (stereo not given), 104% and 90.6%.
In the case of `Oc1ccccc1/C=N/Nc1nc2ccccc2s1`, the growth is 21.5%.
Take `O=C(CCN1CCOCC1)Nc1ccc(Cn2nnc3c2C(=O)c2nnn(Cc4ccc(NC(=O)CCN5CCOCC5)cc4)c2C3=O)cc1`: the growth is -72.2% (active).
With `O=C(Nc1ncc(Cc2ccccc2Cl)s1)c1cccs1` the figure was 33.6%; with `COc1cc(-c2nc(N=Nc3c(O)[nH]c4ccc(Br)cc34)[nH]c(=O)c2C#N)cc(OC)c1OC`, 103%; with `COc1ccc(NS(=O)(=O)c2ccc(C)cc2)c([N+](=O)[O-])c1`, 86.6%.
Turning to `COc1cc(C(=O)Oc2ccccc2OC(=O)c2cc(OC)c(OC)c(OC)c2)cc(OC)c1OC`, the growth was 105%.
Turning to `CC#Cc1nc2ccccc2c(=O)[nH]1`, the growth is 14.8%.
With `Cc1cc(C(O)(c2ccc(Nc3ccccc3)cc2)c2ccc(Nc3ccc(S(=O)(=O)O)cc3)cc2)ccc1N` (stereo not given), the growth is -71.3% (active).
As to `O=C1/C(=C/c2ccccc2)Oc2ccc(O)c(I)c21`, the growth was 104%.
As to `CCN1CCN(Cc2ccc(NC(=O)c3cccc(C#Cc4cccc5[nH]nc(N)c45)c3)cc2C(F)(F)F)CC1`, the growth is -30.6% (active).
For `CCNCc1ccc(O)c2ncccc12` the value was 54.6%.
As to `COc1cccc(C=Nc2cc(C(C)C)c(O)cc2C)c1O`, the growth was 95%.
In the case of `Clc1ccc(Nc2nnc(-c3ccc4c(c3)OCO4)o2)cc1`, the growth was 106%.
